25 compounds from PubChem BioAssay AID431 (Sanford-Burnham Center for Chemical Genomics, 2006) can be followed below.

The whole screen tested about 63,000 compounds, of which about 1,100 (1.7%) were called active. Only a selection was taken, and actives are over-represented in it overall. Results with a measured potency or affinity are listed apart. Unmarked numbers belong to inactive results.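 How the source made its calls: active means compounds whose percent cytotoxicity in the single-dose primary screen, scaled between solvent and toxic-drug controls, exceeds 50; inactive means the rest.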

The nature of this assay: cytotoxicity in KRAS-transformed pancreatic duct cells, primary screen, cell-based, fluorescence, HTS (AID 431).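 Further: 0% = DMSO solvent wells and 100% = doxorubicin-treated wells.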 The settings on record: HPDE-C7K KRASV12 cells, Alamar Blue viability, 48 h; at 10 µM; active compounds read high. In general terms: The colour change of resazurin is a common sign of viable cells or microbes.
In the case of `COc1ccc(O)c(-c2cc(-c3cccs3)[nH]n2)c1`, the cytotoxicity was 34.1%. As to `CCOC(=O)c1sc(NC(=O)c2ccco2)nc1C`, the cytotoxicity is 5.9%. For the compound `Cc1cc(C)nc(N2CCC(C(=O)NC3CCCCCC3)CC2)n1`, the cytotoxicity was -1.8%. Take `Clc1ccc(SCCn2ccnc2)cc1`: the cytotoxicity was -7.6%.

For `CCCCCCNC(=O)c1c(O)c2ccccc2[nH]c1=O`, the cytotoxicity was -1.5%. Take `Cc1nc(Nc2ccc(F)cc2)[nH]c(=O)c1CCC(C)C`: the cytotoxicity is 66.2% (active). Turning to `COc1ccc(S(=O)(=O)N(C)CC(=O)Nc2cccc(C(C)=O)c2)cc1`, the cytotoxicity was -14.2%. In the case of `O=C(Nc1ccc(N2CCN(C(=O)c3ccco3)CC2)c(Cl)c1)c1cccs1`, the cytotoxicity was -1%.

On to `O=C(c1ccc(Cl)cc1)c1ccc(OCC(O)CN2CCOCC2)cc1` (stereo not given), for which the cytotoxicity was 2.3%.

Consider `Cc1ccc(-c2nc3cccnc3o2)cc1NC(=O)COc1ccc(Cl)cc1C`, for which the cytotoxicity was 0.4%. As to `CCS(=O)(=O)CCSc1nc2ccccc2o1`, the cytotoxicity was -13.9%. In the case of `O=C(Nc1ccc(OC(=O)c2ccco2)cc1)c1ccco1`, the cytotoxicity was -0.1%. With `C/C=C(/C(=C/C)c1ccc(O)cc1)c1ccc(O)cc1` the figure was 111% (active).

Consider `Cc1[nH]c2ccc(-c3nnc(SCC(=O)N4CCCc5ccccc54)o3)cc2c1C`, for which the cytotoxicity was 2.9%. Consider `COc1cc(OC)cc(-n2nnnc2SCC(=O)N2CCCC2)c1`, for which the cytotoxicity is -16%.

Take `O=C(Nc1ccccc1C(=O)NCc1ccco1)c1ccco1`: the cytotoxicity is 7.2%. Regarding `CC(C)CCn1c(NCCc2ccccc2)nc2c1c(=O)n(C)c(=O)n2C`, the cytotoxicity was 0.9%. On to `CCOC(=O)c1c(N)n[nH]c1-c1ccc(OC)cc1`, for which the cytotoxicity is 6.6%. For the compound `CCOC(=O)c1[nH]nc(C(=O)c2ccc(Br)cc2)c1O`, the cytotoxicity was 5.4%. Regarding `COc1ccccc1N1C(=O)C2C3C=CC(C3)C2(C)C1=O` (stereo not given), the cytotoxicity was -3.4%. In the case of `Cc1noc(C)c1S(=O)(=O)Nc1ccc(C(=O)N2CCN(c3ccc(Cl)cc3)CC2)cc1`, the cytotoxicity is -5.4%.

As to `CCOC(=O)c1c(C)noc1CP(=O)(c1ccccc1)c1ccccc1`, the cytotoxicity was 2.6%. For `CCOC(=O)c1[nH]c2ccc(OC)cc2c1NC(=O)C(C)N1CCSCC1` (stereo not given), the cytotoxicity is 31.2%. `O=C(CCCN1CCOCC1)c1ccc2c(c1)OCCO2`: the cytotoxicity is -11.1%. With `COc1ccc(S(=O)(=O)n2nc(-c3cc(OC)c(OC)c(OC)c3)cc2N)cc1OC` the figure was 5.2%.
